From PubChem BioAssay AID720517 (National Center for Advancing Translational Sciences (NCATS), 2013)
Records with an inconclusive call do not appear. Entries that show only a call come without a potency. Active and inactive are the calls of the source. Calls follow the shape of the dose curve; as a rule, active = well fitted activation curve with a large enough effect; inconclusive = small, poorly fitted or top-dose-only effect; inactive = flat fitted curve, though single readings scatter.

Test: qHTS for Inhibitors of Cell Surface uPA Generation: FP59 Counterscreen for Cherry-picked Compounds
Settings: FP59 anthrax toxin cytotoxicity counterscreen, cells; series mostly up to 115 µM

SMILES | Potency
O=C1CC(/C=C/c2ccc(Cl)cc2)=Nc2ccccc2N1 | inactive
C#CCN1C=C(C(=O)OCC)C(C)NS1(=O)=O (stereo unspecified) | inactive
CCOC(=O)C(CC)n1cnc2c(nnn2-c2ccccc2)c1=O (stereo unspecified) | inactive
COc1cc(C(C)=O)ccc1OCc1cn(CC(=O)c2ccc(O)cc2)nn1 | inactive
CC(=O)Nc1ccc(OS(=O)(=O)c2c(C)cc(C)cc2C)cc1 | inactive
CC(C)NC(=O)NC(=O)CN1C(=O)NC(Cc2c[nH]c3ccccc23)C1=O (stereo unspecified) | inactive
